Data on nine molecules can be found in PubChem BioAssay (NCI).

This is part of a sample that, as a whole, favours compounds with a hit. Of some 83,000 tested, about 20% had one in any assay.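 Results are percent growth after 48 hours of single-concentration exposure. 100 means growth as in untreated cells, lower positive values show inhibition; negative values down to -100 show cell death.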 Values without a mark were called inactive. Activity calls are given as the source filed them. The calls were made as follows: active = growth percent below 10; inactive = the rest.

Some test systems named below: SK-MEL-2 melanoma; EKVX NSCLC; SN12C renal; UO-31 renal; TK-10 renal; ACHN renal; CAKI-1 renal; CCRF-CEM leukemia; MOLT-4 leukemia; SR leukemia; OVCAR-5 ovarian; OVCAR-4 ovarian; IGROV1 ovarian; OVCAR-3 ovarian; HS 578T breast; NCI/ADR-RES ovarian; RPMI-8226 leukemia; OVCAR-8 ovarian; SK-OV-3 ovarian; A498 renal.
What all share (assay): NCI-60 one-dose screen, 48 h (100 = growth as untreated, 0 = no growth, -100 = all killed)
Holding throughout (conditions): 10 µM unless noted

For `Cc1cc(-c2noc(C(F)(F)F)n2)ccc1N1CCN(c2cc(C(=O)N(C)C)no2)CC1`, the growth in the assay on SK-MEL-2 melanoma is 73%; in the assay with EKVX NSCLC it was 49.5%; with SN12C renal, 83%; in the assay with UO-31 renal, 62.7%; in the assay on TK-10 renal it was 81.2%; in the assay with ACHN renal, 63.9%. Also, the growth in the assay on CAKI-1 renal was 67.7%; in the assay with CCRF-CEM leukemia it was 65.3%; with MOLT-4 leukemia it was 71.5%; with SR leukemia, 52.9%; with OVCAR-5 ovarian it was 102%; in the assay with OVCAR-4 ovarian it was 64.9%. Besides, the growth was 92.1% in the assay on IGROV1 ovarian, 83.9% in the assay with OVCAR-3 ovarian, 89.1% in the assay with HS 578T breast and 69.5% in the assay on NCI/ADR-RES ovarian.

As for `COc1ccc(C2=NC(=O)NC2c2ccc(OC)cc2)cc1` (stereo not given), the growth in the assay on SK-MEL-2 melanoma was 59.9%; in the assay with EKVX NSCLC, 75.9%; in the assay with SN12C renal it was 71%; with UO-31 renal it was 61%; in the assay on TK-10 renal it was 87.6%; in the assay with ACHN renal it was 83.2%. The growth is 50.6% in the assay on CAKI-1 renal; 68.3% with CCRF-CEM leukemia; 65.8% with MOLT-4 leukemia; 57.4% with RPMI-8226 leukemia; 97.6% in the assay on OVCAR-8 ovarian; 77.8% in the assay with OVCAR-5 ovarian. For the same molecule, the growth is 74.8% in the assay on OVCAR-4 ovarian; 66.4% in the assay with SK-OV-3 ovarian; 77.8% with IGROV1 ovarian; 69% in the assay on OVCAR-3 ovarian; 1.85% (active) in the assay on NCI/ADR-RES ovarian.

In the case of `COc1cc(-c2cc(-c3ccc(Nc4nc(Nc5ccccc5)nc(Nc5ccc(Cl)cc5)n4)cc3)nc(N)n2)cc(OC)c1OC`, the growth in the assay with SK-MEL-2 melanoma was 59.5%; with EKVX NSCLC, 59.4%; with SN12C renal it was 70.7%; in the assay with UO-31 renal, 43.1%; in the assay on TK-10 renal it was 91.3%; in the assay on ACHN renal, 59.7%. Moreover, the growth in the assay with CAKI-1 renal is 60.7%; in the assay with CCRF-CEM leukemia, 28.2%; in the assay with RPMI-8226 leukemia, 40.1%; with OVCAR-8 ovarian, 60.1%; with OVCAR-5 ovarian, 70%; in the assay with OVCAR-4 ovarian, 49.9%. Moreover, the growth in the assay on SK-OV-3 ovarian was 113%; with IGROV1 ovarian, 39.2%; with OVCAR-3 ovarian it was 63.8%; in the assay on NCI/ADR-RES ovarian, 50.9%.

Turning to `Cl.Fc1c[c-]c(-c2ccccn2)c(F)c1.[Pt].c1ccc(P(c2ccccc2)C([PH+](c2ccccc2)c2ccccc2)[PH+](c2ccccc2)c2ccccc2)cc1`, the growth was 7.06% (active) in the assay with SK-MEL-2 melanoma; 20.8% in the assay with EKVX NSCLC; 11.2% in the assay on SN12C renal; -5.69% (active) with UO-31 renal; 24.3% in the assay with TK-10 renal; 17.5% with ACHN renal. Moreover, the growth in the assay with CAKI-1 renal was -1.81% (active); in the assay on CCRF-CEM leukemia it was 17.3%; in the assay on MOLT-4 leukemia, 13.2%; in the assay with SR leukemia, 23.3%; in the assay with OVCAR-5 ovarian, 22%; in the assay on OVCAR-4 ovarian, 17.2%. For the same molecule, the growth in the assay with IGROV1 ovarian was 19.1%; with OVCAR-3 ovarian it was 11%; with NCI/ADR-RES ovarian, 84.2%.

With `CCOC(=O)Cc1csc2nc(-c3ccccc3)nn12`, the growth in the assay with SK-MEL-2 melanoma is 114%; in the assay on EKVX NSCLC, 105%; with SN12C renal, 106%; with UO-31 renal, 97%; in the assay on TK-10 renal it was 126%; in the assay with ACHN renal it was 99.7%. Also, the growth with A498 renal was 90.4%; in the assay on CCRF-CEM leukemia, 103%; in the assay on MOLT-4 leukemia it was 111%; in the assay on SR leukemia, 98.8%; in the assay on RPMI-8226 leukemia it was 113%; in the assay on OVCAR-8 ovarian, 98.3%. For the same molecule, the growth with OVCAR-5 ovarian is 92.9%; with OVCAR-4 ovarian, 105%; in the assay with SK-OV-3 ovarian it was 115%; in the assay with IGROV1 ovarian, 104%; in the assay on OVCAR-3 ovarian it was 117%; in the assay on HS 578T breast, 103%. Besides, the growth in the assay on NCI/ADR-RES ovarian is 104%.

As for `N=C(N)c1ccc(-c2ccc(-c3ccc(Cl)c(Cl)c3)o2)cc1`, the growth in the assay on SK-MEL-2 melanoma was 102%; in the assay on EKVX NSCLC, 69.8%; in the assay with SN12C renal, -81% (active); in the assay with UO-31 renal, -69.1% (active); with TK-10 renal it was 76%; in the assay on ACHN renal, -70.7% (active). In addition, the growth was 53% in the assay with CAKI-1 renal; -24.9% (active) in the assay on CCRF-CEM leukemia; -14.5% (active) in the assay with SR leukemia; 1.38% (active) with OVCAR-8 ovarian; 39.9% in the assay on OVCAR-5 ovarian; -13.1% (active) in the assay on OVCAR-4 ovarian. The growth is -64.6% (active) with IGROV1 ovarian, -42.2% (active) with OVCAR-3 ovarian, 70.9% with HS 578T breast and 35.1% with NCI/ADR-RES ovarian.

On to `O=C1Nc2ccccc2/C1=N/N=C/c1ccc(OC2OC(CO)C(O)C(O)C2O)cc1` (stereo not given), for which the growth was 107% in the assay on SK-MEL-2 melanoma; 100% in the assay with EKVX NSCLC; 101% in the assay with SN12C renal; 78.6% with UO-31 renal; 110% with TK-10 renal; 103% in the assay on ACHN renal. In addition, the growth was 95.1% in the assay on CAKI-1 renal; 107% in the assay on CCRF-CEM leukemia; 116% in the assay with SR leukemia; 102% with OVCAR-8 ovarian; 98.2% in the assay with OVCAR-5 ovarian; 115% with OVCAR-4 ovarian. Besides, the growth with IGROV1 ovarian was 116%; in the assay with OVCAR-3 ovarian, 113%; in the assay with HS 578T breast, 98.9%; in the assay with NCI/ADR-RES ovarian it was 106%.

As to `CC1=CC(=O)C(C(C)C)=CC1=Nc1cc(Br)c(O)c(Br)c1`, the growth in the assay on SK-MEL-2 melanoma was 23.5%; in the assay on EKVX NSCLC, 44.1%; in the assay with SN12C renal, 36.3%; in the assay with UO-31 renal it was 48.4%; in the assay with TK-10 renal, 93.2%; in the assay on ACHN renal it was 57.8%. In addition, the growth in the assay with CAKI-1 renal was 51.3%; with CCRF-CEM leukemia it was -1.08% (active); in the assay on MOLT-4 leukemia it was 23.8%; in the assay on RPMI-8226 leukemia, -8.71% (active); with OVCAR-8 ovarian, 31.1%; in the assay on OVCAR-5 ovarian it was 29.4%. In addition, the growth in the assay on OVCAR-4 ovarian was 37.2%; in the assay on SK-OV-3 ovarian, 19.6%; in the assay with IGROV1 ovarian, 22.9%; in the assay on OVCAR-3 ovarian, -9.25% (active); in the assay with NCI/ADR-RES ovarian, -22.9% (active).

For the molecule `NC(=O)c1c(NC(=O)c2ccccn2)sc2c1CCC(=O)C2`, the growth was 37.8% in the assay on SK-MEL-2 melanoma; 33.8% in the assay on EKVX NSCLC; 25.9% in the assay with SN12C renal; 4.56% (active) in the assay on UO-31 renal; 38.3% with TK-10 renal; 5.89% (active) in the assay on ACHN renal. The growth was -2.09% (active) with CAKI-1 renal; 12.7% with CCRF-CEM leukemia; 81.6% with MOLT-4 leukemia; 1.88% (active) with RPMI-8226 leukemia; 14.2% with OVCAR-8 ovarian; 21.5% in the assay on OVCAR-5 ovarian. In addition, the growth was -7.1% (active) with OVCAR-4 ovarian; 95.6% with SK-OV-3 ovarian; 29.9% with IGROV1 ovarian; 7.94% (active) in the assay on OVCAR-3 ovarian; 25.1% in the assay with HS 578T breast; 17.6% with NCI/ADR-RES ovarian.
